# Over roughly 33,000 sequences, “E-score (-0.5 to 0.5)” has its median near -0.056; the highest 2% begin near 0.38. Shown is part of a subset that was picked to be rich in the highest values.
# Target: Stb4 (UniProt P50104)
# Test: PBM E-score (8-mer binding enrichment) (E-score (-0.5 to 0.5)); higher = stronger / more preferred TF binding
# Conditions: protein concentration: 200 nM; construct: GST-DNA-binding domain
# Protocol: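 Universal 'all 10-mer' protein binding microarrays (Agilent AMADID 015681) probed with GST-tagged S. cerevisiae TFs (full-length or DBD) made by in vitro transcription/translation (PURExpress), about 100-200 nM. Bound TF was detected with fluorescent anti-GST. Each ungapped 8-mer (which stands for itself and its reverse complement) is scored by the PBM enrichment score (E-score), a modified Wilcoxon-Mann-Whitney statistic from -0.5 to +0.5, computed with the Universal PBM Analysis Suite. Scale: above 0.35 generally sequence-specific binding.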
# Chain of UniProt P50104 (P50104 whole entry): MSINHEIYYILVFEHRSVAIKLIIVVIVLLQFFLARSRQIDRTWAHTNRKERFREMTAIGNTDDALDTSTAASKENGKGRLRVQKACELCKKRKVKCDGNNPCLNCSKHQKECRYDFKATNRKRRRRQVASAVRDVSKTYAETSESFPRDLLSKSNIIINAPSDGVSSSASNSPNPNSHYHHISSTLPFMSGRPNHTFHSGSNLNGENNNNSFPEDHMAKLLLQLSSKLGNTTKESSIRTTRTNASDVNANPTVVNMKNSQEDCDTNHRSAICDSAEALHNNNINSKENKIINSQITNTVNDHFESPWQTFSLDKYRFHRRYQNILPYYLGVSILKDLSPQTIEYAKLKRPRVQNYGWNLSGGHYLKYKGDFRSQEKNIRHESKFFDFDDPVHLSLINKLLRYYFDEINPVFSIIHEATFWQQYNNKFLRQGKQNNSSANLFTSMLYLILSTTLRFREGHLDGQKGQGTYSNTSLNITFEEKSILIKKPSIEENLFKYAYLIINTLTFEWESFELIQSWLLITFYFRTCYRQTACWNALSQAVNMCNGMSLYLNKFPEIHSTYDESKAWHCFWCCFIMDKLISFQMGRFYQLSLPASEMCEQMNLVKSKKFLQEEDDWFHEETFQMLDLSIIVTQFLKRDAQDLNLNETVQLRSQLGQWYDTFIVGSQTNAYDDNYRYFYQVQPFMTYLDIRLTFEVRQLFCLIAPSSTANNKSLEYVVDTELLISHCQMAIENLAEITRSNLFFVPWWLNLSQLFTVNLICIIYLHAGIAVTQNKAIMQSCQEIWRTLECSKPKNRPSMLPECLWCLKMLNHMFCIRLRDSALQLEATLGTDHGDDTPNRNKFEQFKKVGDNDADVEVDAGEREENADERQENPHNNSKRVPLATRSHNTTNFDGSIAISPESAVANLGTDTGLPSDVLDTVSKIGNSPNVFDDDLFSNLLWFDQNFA
row,Sequence,PBM E-score
1,CATCCCGG,0.342
2,CCTCGAAA,-0.27
3,AGCCGAAT,0.426
4,CCAGCGCC,-0.0109
5,CAGCGCGG,0.148
6,AACTCGTG,0.0628
7,ATTCGGAA,0.456
8,CCGAAGAC,0.374
9,TCTAGAGA,-0.256
10,GGCATGCC,0.156
11,ATGCGGAG,0.0793
12,GGGTCTCA,8e-05
13,ATCGGGTG,0.366
14,GCACGGGA,0.305
15,CATCCGAC,0.455
16,AGCCCGAG,0.231
17,ACGGGTAA,0.328
18,AAGGCCTA,-0.225
19,CTAACGTA,-0.201
20,GCTCCAAC,-0.111
21,AGAGGGAT,-0.271
22,ACTTCGAA,-0.167
23,CGATCGCC,0.0955
24,ACGCTCGA,-0.198
25,ACGTTTGC,-0.11

row,Sequence,PBM E-score
1,CCGAACCG,0.447
2,CAAGCGAG,0.0404
3,CGTTACTA,-0.124
4,GTTCCGAA,0.479
5,GATCTTCC,0.285
6,CCTTCAAG,-0.097
7,CCGTTCCA,0.183
8,AACTTCTC,0.0267
9,CCATCCGG,0.332
10,ACGATTCC,0.06
11,AGACCGTG,-0.0481
12,AGCGATAT,-0.172
13,AATCGGTA,0.205
14,CGAGTAAA,0.143
15,ATGGTTTA,0.193
16,CTGACGCA,-0.298
17,GTTCGGAA,0.474
18,AGTTCCCC,0.138
19,ACGACCGA,0.0769
20,CGGATGTA,0.443
21,ATTTCCGC,0.307
22,ACCCGGAA,0.433
23,GACGAGCC,-0.0685
24,ATACTAAT,-0.00279
25,CGCTGAAC,0.00896

row,Sequence,PBM E-score
1,CTGGGAAA,-0.168
2,TGACGGAA,0.312
3,TATGACGA,-0.111
4,GCACGGCA,0.109
5,AGCTGCAA,-0.0718
6,GTCAGCGA,-0.138
7,AGCACAAC,0.0479
8,ACTGACCT,-0.2
9,AAGCCGGA,0.355
10,CACGGTCA,-0.197
11,ACCGAAAG,0.231
12,CGCTCGCA,0.104
13,AGGCGAAT,-0.189
14,AATCCGCA,0.157
15,ATGCTCGA,-0.139
16,ACTCGGCC,0.232
17,AGTGTGAT,-0.0318
18,CCCTCGCA,-0.0413
19,TCTCCAAA,-0.144
20,CGCCCGAG,0.328
21,TCGGGTCA,0.427
22,CAATCTGA,-0.0386
23,GGCGTTCA,-0.0303
24,CGTGCCAG,-0.186
25,CCGGATAA,0.452

row,Sequence,PBM E-score
1,GCCGACGA,0.285
2,CGCGAGAC,-0.0463
3,AAAGAAAC,0.0504
4,GAGCCGTA,0.191
5,GGGCCGCA,0.134
6,CCGGGCCG,0.382
7,GCGGTTAA,0.17
8,GTTTCCGA,0.466
9,GACCCGAC,0.384
10,CGGGTATC,0.404
11,AAATCATT,-0.067
12,ACAGGCAT,-0.242
13,CCGACCCG,0.407
14,ATCCGACC,0.425
15,AGGAAGCC,0.0867
16,TCCGACCA,0.388
17,GGAGGATA,-0.0736
18,AAGGTACA,-0.341
19,CCGCTACA,0.109
20,GAGCCGAA,0.423
21,AATCGGAA,0.425
22,GGGGAATA,-0.0405
23,AGGATCAC,-0.249
24,ACCTTCCT,-0.342
25,CTACCCAA,-0.209

row,Sequence,PBM E-score
1,AGGTTCGA,-0.0841
2,AATCTATC,-0.0505
3,CACACATG,-0.15
4,ACTCCGAG,0.395
5,AGGGTGTA,-0.093
6,CGGGATAG,0.191
7,ACCCGGGA,0.378
8,ATACCCGG,0.391
9,AACCGACA,0.286
10,CCTGGCGA,-0.204
11,TAGGAAGA,-0.21
12,TAGCCGAA,0.446
13,CCGGGAAA,0.33
14,AGTCCCGC,0.15
15,CTAGCCAC,-0.287
16,CGGATACG,0.409
17,TTTCGAAA,-0.307
18,TTCCCAAA,-0.234
19,ATCGGCAG,0.321
20,GCGTTCCA,-0.104
21,AGCATTCA,-0.0667
22,ACGAGAAC,-0.149
23,ACGATACG,-0.314
24,AGATACAC,-0.107
25,CAGGAGCA,-0.163

row,Sequence,PBM E-score
1,CTCAAACC,-0.0373
2,ATTGCCGG,0.301
3,CAATTTAC,-0.00625
4,AGGATCCT,-0.218
5,AGGTCCCG,0.325
6,ACATCCGA,0.486
7,AAGCCAAA,-0.0671
8,TGGATAAA,0.027
9,GTTCCGTA,0.314
10,AGCCGTAT,0.0974
11,ATGTTCGG,0.392
12,CCGACCCC,0.214
13,CTACAGTC,-0.214
14,ATTACGCA,0.00056
15,CGTGACTA,-0.158
16,CGTTGAGC,-0.0224
17,GCCGAGCC,0.463
18,ATTCCGGA,0.405
19,AACTGGAA,-0.0984
20,AGGTTCAT,-0.128
21,GTTCTATA,-0.173
22,AATCGGAC,0.133
23,ACGTCGGA,0.389
24,GCGGCAAA,0.182
25,CATCGGAG,0.204

row,Sequence,PBM E-score
1,ACGCCAGG,-0.0466
2,CGCCGAAG,0.372
3,TCACATCA,-0.0958
4,CACCCCAC,0.0245
5,ACCAAGGA,0.00373
6,CCACGGAA,0.354
7,GCACGGAC,0.13
8,ATATTCGA,0.0718
9,ACGGAAAA,0.325
10,ATCCCTTC,-0.183
11,CCCACTCG,0.0329
12,ATGGCGTC,-0.158
13,GTCGGATA,0.463
14,GGGAATCA,0.0543
15,CAGCCAAA,-0.0614
16,GCTCCCCA,-0.311
17,AATGGAAA,0.0387
18,CATAGTGG,-0.102
19,GAGCCGAC,0.296
20,GCTGCCGA,0.378
21,GCTCCCGA,0.41
22,ACTCGGTA,0.322

# Reference: the supplement of paper PMC3334620
